We go through 4 compounds from PubChem BioAssay (EPA / NIEHS).

Assay [1] can be described thus: ATG_CRE_CIS: Attagene CIS-FACTORIAL HepG2 Assay for human cAMP Responsive Element (CRE) binding protein 3 (AID 2282926). The following applies: HepG2 CRE cis-reporter, Attagene multiplexed mRNA; actives raise or lower the signal. The method, boiled down: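 Transfected HepG2 were treated for 24 hours, then RNA was extracted and reporter cDNA amplified with sequence-specific primers. Labelled fragments were separated by capillary electrophoresis, and the CRE signal was fitted bidirectionally with DMSO as baseline.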

Assay [2] concerns the target CCAAT/enhancer-binding protein beta (Homo sapiens) (UniProt P17676). The assay can be described thus: ATG_C_EBP_CIS: Attagene CIS-FACTORIAL HepG2 Assay for human CCAAT/Enhancer Binding Protein (C/EBP) beta (AID 2282927). The following applies: HepG2 Attagene cis-factorial transcription factor reporter; actives raise or lower the signal. The method, boiled down: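 HepG2 transiently transfected with multiplexed reporter units under cis-regulatory promoters reporting endogenous C/EBPb activity. After 24 h exposure, reporter mRNA assayed by RT-PCR, fluorescent labelling, HpaI digestion and capillary electrophoresis; bidirectional fitting versus DMSO.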

Assay [3] can be described thus: ATG_CMV_CIS: Attagene CIS-FACTORIAL HepG2 Assay for human CMV (Internal Marker) (AID 2282928).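 Further: endpoint acts as a background internal control marker rather than a target.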 The following applies: HepG2 CMV promoter reporter, transcription factor profiling; actives raise or lower the signal. The method, boiled down:
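Endogenous transcription factor activity read in HepG2 via transfected cis-promoter reporter units. After 24 h dosing, reporter mRNA measured by RT-PCR/capillary electrophoresis; gain or loss of signal fit relative to DMSO.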

Assay [4] is described as follows: ATG_DR4_LXR_CIS: Attagene CIS-FACTORIAL HepG2 Assay for human Liver X Receptor (LXR), DR4 submotif (AID 2282929). To be noted: HepG2 Attagene DR4 cis-reporter, mRNA transcription; actives raise or lower the signal. In a few lines:
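After transient transfection with multiplexed cis-promoter reporter units, HepG2 cells received test chemicals for 24 h. Reporter mRNA induction, detected by fluorescence after RT-PCR and capillary electrophoresis, was scored relative to DMSO.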

Assay [5] addresses Aryl hydrocarbon receptor (Homo sapiens) (UniProt P35869). The experiment in a line: ATG_Ahr_CIS: Attagene CIS-FACTORIAL HepG2 Assay for human Aryl Hydrocarbon Receptor (Ahr) (AID 2282930). The following applies: HepG2 AhR cis-factorial reporter transcription; actives raise or lower the signal. In a few lines:
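HepG2 cells transiently transfected with cis-element-driven multiplexed reporter units; endogenous AhR activity read as reporter mRNA 24 h after dosing, via RT-PCR, 6-FAM labelling, HpaI digestion and capillary electrophoresis. Bidirectional fit relative to DMSO.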

Assay [6] is described as follows: ATG_AP_1_CIS: Attagene CIS-FACTORIAL HepG2 Assay for human Activator Protein 1 (AP-1) (AID 2282931). The following applies: HepG2 Attagene cis-factorial AP-1 reporter mRNA; actives raise or lower the signal. The method, boiled down:
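After 24 h incubation with test chemical, RNA from transfected HepG2 cells was reverse-transcribed, amplified, fluorescently labelled and digested before capillary electrophoresis. Reporters were driven by cis-regulatory promoters; activity fitted bidirectionally versus DMSO.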

A short description of assay [7]: ATG_AP_2_CIS: Attagene CIS-FACTORIAL HepG2 Assay for human Activator Protein 2 (AP-2) (AID 2282932). To be noted: HepG2 AP-2 cis-reporter, Attagene transcription factor profiling; actives raise or lower the signal. In a few lines: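 HepG2 cells transiently transfected with cis-element reporter units and exposed for 24 h. Reporter mRNA measured by RT-PCR, FAM labelling, HpaI digestion and capillary electrophoresis. Changes in either direction fitted relative to DMSO.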

Assay [8] in a line: ATG_BRE_CIS: Attagene CIS-FACTORIAL HepG2 Assay for human Bone Morphogenetic Protein (BMP) Response Element (BRE) (AID 2282933). To be noted: HepG2 BMP response element reporter, Attagene transcription factor profiling; actives raise or lower the signal. In a few lines:
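Endogenous transcription factor activity at a BMP response element was monitored in transfected HepG2 cells 24 h after dosing. Fluorescent RT-PCR products were resolved by capillary electrophoresis, and activity was fitted in both directions versus DMSO.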

Assay [9] concerns the target Retinoic acid receptor alpha (Homo sapiens) (UniProt P10276). The assay can be described thus: ATG_DR5_RAR_CIS: Attagene CIS-FACTORIAL HepG2 Assay for human Retinoic Acid Receptor Alpha (RARE), DR5 submotif (AID 2282934). To be noted: HepG2 Attagene cis-factorial RARE DR5 reporter, mRNA; actives raise or lower the signal. In a few lines: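 HepG2 cells transiently transfected with multiplexed reporter units; DR5 cis-element drives reporter through endogenous transcription factors. After 24 h dosing, reporter mRNA quantified by RT-PCR, fluorescent labeling, HpaI digestion and capillary electrophoresis; bidirectional fitting versus DMSO.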

For assay [10], the target named is Transcription factor E2F1 (Homo sapiens) (UniProt Q01094). The experiment in a line: ATG_E2F_CIS: Attagene CIS-FACTORIAL HepG2 Assay for human E2F Transcription Factor 1 (AID 2282935). To be noted: HepG2 Attagene cis-reporter, E2F reporter RNA transcripts; actives raise or lower the signal. In a few lines: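 Endogenous E2F1 activity read through cis-promoter reporter units transfected into HepG2. After 24 h compound treatment, reporter mRNA measured by RT-PCR, HpaI digestion and capillary electrophoresis. Bidirectional fit versus DMSO.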
Sequence of Transcription factor E2F1 (Homo sapiens) (Q01094 whole entry, looked up): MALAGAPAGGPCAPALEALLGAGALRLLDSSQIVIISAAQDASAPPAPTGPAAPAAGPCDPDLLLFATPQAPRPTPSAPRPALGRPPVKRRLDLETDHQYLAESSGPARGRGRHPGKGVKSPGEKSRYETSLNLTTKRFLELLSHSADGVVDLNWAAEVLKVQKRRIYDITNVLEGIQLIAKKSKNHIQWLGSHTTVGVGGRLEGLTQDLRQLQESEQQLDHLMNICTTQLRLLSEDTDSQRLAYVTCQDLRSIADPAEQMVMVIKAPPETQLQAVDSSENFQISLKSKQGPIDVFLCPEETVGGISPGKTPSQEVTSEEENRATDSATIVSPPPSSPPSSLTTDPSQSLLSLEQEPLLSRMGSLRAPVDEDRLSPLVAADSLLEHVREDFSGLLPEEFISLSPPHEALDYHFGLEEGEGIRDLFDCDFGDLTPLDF

Assay [11] can be described thus: ATG_E_Box_CIS: Attagene CIS-FACTORIAL HepG2 Assay for human Enhancer Box (E-box) (AID 2282936). To be noted: HepG2 E-box cis-reporter transcription, actives raise or lower the signal. The method, boiled down:
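HepG2 cells transiently transfected with multiplexed cis-element reporter units, dosed 24 h; reporter mRNA quantified by RT-PCR, 6-FAM labelling, HpaI digestion and capillary electrophoresis. E-box (USF1) signal fitted bidirectionally vs DMSO.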

The nature of assay [12]: ATG_M_61_CIS: Attagene CIS-FACTORIAL HepG2 Assay for M61 Transcription Factor (Internal Marker) (AID 2282937). To be noted: HepG2 Attagene CIS-FACTORIAL M61 internal marker reporter; actives raise or lower the signal. In a few lines:
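Using transiently transfected HepG2 liver cells, reporter transcript levels were assessed 24 h post-dosing by RT-PCR and capillary electrophoresis. Changes in either direction were fitted relative to DMSO controls.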

A short description of assay [13]: ATG_EGR_CIS: Attagene CIS-FACTORIAL HepG2 Assay for human Early Growth Response 1 (EGR1) (AID 2282938). The following applies: HepG2 Attagene CIS-FACTORIAL EGR reporter mRNA; actives raise or lower the signal. In a few lines: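 Fluorescent capillary-electrophoresis signal of reporter cDNA fragments serves as read-out. HepG2 cells bear transiently transfected cis-promoter reporter units and are exposed 24 h; gain- or loss-of-signal is fitted against DMSO.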

Assay [14] can be described thus: ATG_M_19_CIS: Attagene CIS-FACTORIAL HepG2 Assay for M19 Transcription Factor (Internal Marker) (AID 2282939). The following applies: HepG2 Attagene CIS-FACTORIAL M19 internal marker reporter; actives raise or lower the signal. The method, boiled down: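 Background-control endpoint from a multiplexed HepG2 reporter panel. Cells carrying cis-regulated reporter constructs are treated 24 h, then reporter transcripts are amplified, fluorescently labelled and sized by capillary electrophoresis. DMSO defines baseline.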

Assay [15] is described as follows: ATG_Ets_CIS: Attagene CIS-FACTORIAL HepG2 Assay for human Erythroblast Transformation Specific (ETS) (AID 2282941). The following applies: HepG2 ETS cis-reporter transcription, actives raise or lower the signal. In a few lines: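 Steps: transfect HepG2 with multiple reporter units; treat compound 24 h; isolate RNA, DNase-treat, reverse-transcribe; PCR-amplify, label with 6-FAM, digest with HpaI; separate by capillary electrophoresis. Activity fitted both directions versus DMSO.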

Assay [16] addresses Hepatocyte nuclear factor 3-beta (Homo sapiens) (UniProt Q9Y261). The assay can be described thus: ATG_FoxA2_CIS: Attagene CIS-FACTORIAL HepG2 Assay for human Forkhead box A2 (FOXA2) (AID 2282942). The following applies: HepG2 cis-reporter transcription factor activity, 24 h; actives raise or lower the signal. The method, boiled down: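 Fluorescence signal of reporter cDNA fragments, separated by capillary electrophoresis, reflects endogenous transcription factor activity in transfected HepG2 after 24 h. Both increases and decreases fitted against DMSO.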

Assay [17] in a line: ATG_FoxO_CIS: Attagene CIS-FACTORIAL HepG2 Assay for human Forkhead box O (FoxO) (AID 2282943). The following applies: HepG2 Attagene cis-reporter, FoxO element, mRNA; actives raise or lower the signal. In a few lines:
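HepG2 cells transiently transfected with cis-element-driven reporter units report endogenous FoxO activity. After 24 h chemical exposure, reporter mRNA quantified by RT-PCR, fluorescent labeling, HpaI digestion and capillary electrophoresis; bidirectional fit versus DMSO.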

Assay [18] is described as follows: ATG_GATA_CIS: Attagene CIS-FACTORIAL HepG2 Assay for human GATA Binding Protein (AID 2282944). To be noted: HepG2 GATA cis-element reporter, Attagene multiplex mRNA; actives raise or lower the signal. The method, boiled down: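 Endogenous transcription factor activity was captured through cis-promoter-driven reporters in transfected HepG2 cells. After 24 h exposure, reporter transcripts were quantified by RT-PCR with fluorescent capillary electrophoresis, and responses fitted both directions against DMSO.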

The nature of assay [19]: ATG_GLI_CIS: Attagene CIS-FACTORIAL HepG2 Assay for human Zinc Finger Protein GLI1 (AID 2282945). The following applies: HepG2, Attagene cis-factorial reporter mRNA, GLI element; actives raise or lower the signal. In a few lines:
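Transiently transfected HepG2 cells report endogenous transcription factor activity via cis-element-driven reporter units. After 24 h compound exposure, reporter mRNA was measured by RT-PCR with capillary electrophoresis; bidirectional fitting against DMSO baseline.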

Activity calls are given as the source filed them. How the source made its calls: active means hit-call score of the fitted dose curve at least 0.9, where 1 is the maximum; inactive means score below 0.9.

Sequence of CCAAT/enhancer-binding protein beta (Homo sapiens) (P17676 whole entry, looked up): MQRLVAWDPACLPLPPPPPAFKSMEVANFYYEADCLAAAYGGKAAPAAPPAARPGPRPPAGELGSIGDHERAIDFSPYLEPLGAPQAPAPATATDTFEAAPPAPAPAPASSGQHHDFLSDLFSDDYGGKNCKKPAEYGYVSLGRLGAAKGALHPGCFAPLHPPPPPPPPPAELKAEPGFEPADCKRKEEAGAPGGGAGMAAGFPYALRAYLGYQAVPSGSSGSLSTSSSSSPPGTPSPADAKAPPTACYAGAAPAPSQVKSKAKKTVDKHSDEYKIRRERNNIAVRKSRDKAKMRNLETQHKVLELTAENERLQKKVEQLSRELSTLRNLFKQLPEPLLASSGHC
Sequence of Hepatocyte nuclear factor 3-beta (Homo sapiens) (Q9Y261 whole entry, looked up, the tested form may be a part): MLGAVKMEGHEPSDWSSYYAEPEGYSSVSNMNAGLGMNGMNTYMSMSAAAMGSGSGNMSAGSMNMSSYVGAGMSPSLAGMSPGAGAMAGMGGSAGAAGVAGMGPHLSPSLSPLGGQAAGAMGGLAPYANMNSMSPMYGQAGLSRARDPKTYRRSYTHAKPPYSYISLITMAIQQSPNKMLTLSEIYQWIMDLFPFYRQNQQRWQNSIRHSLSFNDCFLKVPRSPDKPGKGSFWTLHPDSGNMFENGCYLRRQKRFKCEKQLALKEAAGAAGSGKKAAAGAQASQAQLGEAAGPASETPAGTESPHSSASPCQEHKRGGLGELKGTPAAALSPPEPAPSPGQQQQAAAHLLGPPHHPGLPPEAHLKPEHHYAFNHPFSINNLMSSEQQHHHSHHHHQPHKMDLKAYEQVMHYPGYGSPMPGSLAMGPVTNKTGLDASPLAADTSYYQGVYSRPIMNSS
Sequence of Retinoic acid receptor alpha (Homo sapiens) (P10276 whole entry, looked up): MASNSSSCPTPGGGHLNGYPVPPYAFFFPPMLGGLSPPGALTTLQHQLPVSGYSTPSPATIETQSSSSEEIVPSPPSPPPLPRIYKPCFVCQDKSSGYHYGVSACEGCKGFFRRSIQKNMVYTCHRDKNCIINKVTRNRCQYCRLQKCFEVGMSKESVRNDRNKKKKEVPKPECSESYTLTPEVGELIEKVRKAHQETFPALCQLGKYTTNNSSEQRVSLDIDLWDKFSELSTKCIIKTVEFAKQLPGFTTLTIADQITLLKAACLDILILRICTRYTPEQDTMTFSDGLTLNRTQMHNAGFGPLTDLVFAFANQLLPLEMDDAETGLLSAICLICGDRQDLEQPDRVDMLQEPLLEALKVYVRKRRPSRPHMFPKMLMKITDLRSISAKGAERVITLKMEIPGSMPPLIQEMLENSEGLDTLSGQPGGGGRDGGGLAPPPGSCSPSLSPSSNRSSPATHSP
Sequence of Aryl hydrocarbon receptor (Homo sapiens) (P35869 whole entry, looked up): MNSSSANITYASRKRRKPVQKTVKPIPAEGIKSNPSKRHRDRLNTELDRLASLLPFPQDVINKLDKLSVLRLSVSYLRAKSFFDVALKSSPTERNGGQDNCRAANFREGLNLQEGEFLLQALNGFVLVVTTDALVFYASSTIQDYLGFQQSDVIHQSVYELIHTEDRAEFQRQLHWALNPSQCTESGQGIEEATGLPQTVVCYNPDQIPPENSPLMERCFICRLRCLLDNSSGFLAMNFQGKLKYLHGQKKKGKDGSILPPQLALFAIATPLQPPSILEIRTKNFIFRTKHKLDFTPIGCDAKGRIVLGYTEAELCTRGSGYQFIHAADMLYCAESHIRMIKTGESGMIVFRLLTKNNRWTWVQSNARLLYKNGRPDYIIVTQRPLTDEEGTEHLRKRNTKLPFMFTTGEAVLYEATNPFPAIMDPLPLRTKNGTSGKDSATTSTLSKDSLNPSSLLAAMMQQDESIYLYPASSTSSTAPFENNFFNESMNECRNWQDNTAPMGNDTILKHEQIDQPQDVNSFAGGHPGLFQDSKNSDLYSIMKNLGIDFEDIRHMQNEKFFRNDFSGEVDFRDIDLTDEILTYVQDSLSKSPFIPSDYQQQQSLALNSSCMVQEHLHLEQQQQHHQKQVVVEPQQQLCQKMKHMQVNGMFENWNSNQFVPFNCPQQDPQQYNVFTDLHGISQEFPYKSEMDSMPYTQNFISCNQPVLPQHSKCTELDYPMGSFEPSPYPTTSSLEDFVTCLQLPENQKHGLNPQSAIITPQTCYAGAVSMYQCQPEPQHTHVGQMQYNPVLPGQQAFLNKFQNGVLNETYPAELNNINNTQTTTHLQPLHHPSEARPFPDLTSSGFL

As to `NC1CCCCC1N` (stereo unspecified), the compound was called inactive in [1], in assay [2], in assay [3], in [4], in assay [5] and in assay [6]. Also, the outcome in assay [7], in assay [8], in [9], in [10], in assay [11] and in assay [12] was inactive. Moreover, the result in assay [13], in [14], in [15], in assay [16], in assay [17] and in [18] was inactive. Also, the compound was classed as inactive in assay [19].
`COC(=O)c1cccnc1`: the compound was called inactive in assay [1], in assay [2], in [3], in assay [4], in assay [5] and in assay [6]. The call in assay [7], in assay [8], in assay [9], in [10], in assay [11] and in assay [12] was inactive. For the same compound, the compound was called inactive in assay [13], in assay [14], in [15], in [16], in [17] and in [18]. Also, the call in assay [19] was inactive.
Turning to `CCCCC(CC)C(=O)OC(C)C` (stereo unspecified), the call in assay [1], in assay [2], in assay [3], in assay [4], in assay [5] and in assay [6] was inactive. Moreover, the call in [7], in assay [8], in assay [9], in assay [10], in assay [11] and in [12] was inactive. Further, the compound was classed as inactive in assay [13], in assay [14], in [15], in assay [16], in assay [17] and in assay [18]. Further, the call in [19] was inactive.
The term AC50 denotes the concentration giving half of the maximal activity seen. On to `CCOC(=O)COC(=O)c1cc(Oc2ccc(C(F)(F)F)cc2Cl)ccc1[N+](=O)[O-]`, for which the result in assay [1], in [2], in assay [3], in [5], in assay [6] and in assay [7] was inactive. Also, the compound was called inactive in assay [8], in assay [9], in assay [10], in assay [11], in assay [12] and in assay [13]. For the same compound, the compound was classed as inactive in assay [14], in assay [15], in assay [16], in [17], in assay [18] and in [19]. For the same compound, the concentration at half-maximal activity (AC50) in assay [4] was 35.5 µM (active).
